Each structure is given as a SMILES string. The campaign covered roughly 2,400 compounds. About 950 (40%) were called active.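 The calls were made as follows: active = thallium flux ratio, averaged over three wells, more than 5 SD below the buffer control mean; inactive = the rest.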 The entries come from a sample that favours actives as a whole.

This assay in a line: nonspecific thallium influx blockers, KCNK3-free cells – cell-based, non-induced KCNK3 line, FluxOR thallium, triplicate, counter-screen for KCNK3 inhibitor project, primary screen (AID 651747).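 Also: host cells are CHO cells without KCNK3 induction.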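 As to thallium flux ratio (lower = more inhibition): ratio is peak minus trough fluorescence over baseline then normalized to buffer controls.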 Conditions: non-induced KCNK3 parental cells, at 10 µM; outcome: FluxOR thallium flux; thallium flux ratio (lower = more inhibition): stronger effect = lower value. On the technique in general: The purpose of a counterscreen is to sort out artefacts and off-target activity.
In the case of `CCCCCCN=C(CC)c1c(O)n(CCCC)c(=O)[nH]c1=O`, the thallium flux ratio (lower = more inhibition) was 0.126 (active).
Consider `CCOC(=O)C1SC2(C(F)(F)C(F)F)CC1(O)c1c(c(OC)c3occc3c1OC)O2` (stereo not drawn), for which the thallium flux ratio (lower = more inhibition) was 0.16 (active).
`COc1ccccc1C1=NCc2nnc(CSC)n2-c2ccc(Cl)cc21`: the thallium flux ratio (lower = more inhibition) entry was “inactive”.

The values are drawn from PubChem BioAssay AID651747 (Johns Hopkins Ion Channel Center, 2012).
